63 compounds from PubChem BioAssay AID430 (Sanford-Burnham Center for Chemical Genomics, 2006) can be followed below.

In all, about 63,000 compounds went through this assay and about 1,100 (1.7%) were called active. What follows is part of a selection rich in actives, with near analogues and random picks from the rest. Measured potencies and affinities stand elsewhere. Values without a mark were called inactive. Cut-off read from the data, not from the text of the source: active = cytotoxicity above about 50%; inactive = the rest.

A short description of the assay: cytotoxicity in HPDE-C7 cells, cell-based, fluorescence, HTS (AID 430).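 Note: cells exposed to compound for 48 hours before viability readout; 0% = vehicle and 100% = reference cytotoxic drug.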 The conditions noted are these: HPDE-C7 pancreatic duct cells viability, at 10 µM, hits give high values.
Consider `COc1ccccc1-n1nnnc1SCc1ccccc1`, for which the cytotoxicity was -13.8%.

Take `COc1cccc2[nH]c3c(N4CCN(Cc5ccc6c(c5)OCO6)CC4)ncnc3c12`: the cytotoxicity was 47.6%.

For the compound `Cn1c(-c2ccc3c(c2)OCO3)cnc1NCc1cccc(Cl)c1`, the cytotoxicity was 71.3% (active).

As to `COc1cccc(-n2ccnc2SCC(=O)Nc2cc(OC)ccc2OC)c1`, the cytotoxicity is -21%.

Consider `Cc1cc(C(=O)N2CCN(S(C)(=O)=O)CC2)sc1-c1ccccc1`, for which the cytotoxicity is -3%.

For the compound `Cc1cc2cc(CNC(=O)c3ccc(Br)o3)ccc2n1C`, the cytotoxicity was -1.5%.

`COc1ccc2cc3c(N)c(C(=O)NCc4ccco4)sc3nc2c1`: the cytotoxicity was -0.3%.

In the case of `CSc1nc(-c2ccco2)cc(-c2ccccc2)c1C#N`, the cytotoxicity was -2.3%.

In the case of `COc1ccc(CCNc2c(C)c(C)nc3ncnn23)cc1`, the cytotoxicity is 10%.

For the compound `CCc1nc(N2CCOCC2)c(C#N)c2c1CCCC2`, the cytotoxicity was 7.3%.

Take `Cc1nn(Cc2ccccc2)c(C)c1C(=O)Nc1ccc(N2CCOCC2)cc1`: the cytotoxicity was 6.2%.

Consider `Cc1csc2nc(CCNS(=O)(=O)c3ccc4c(c3)OCCO4)cn12`, for which the cytotoxicity is 3.5%.

As for `CC(=O)Nc1nc2ccc(Br)cc2s1`, the cytotoxicity was -11.8%.

Turning to `CC(=O)c1sc(NC(=O)c2ccco2)nc1-c1ccccc1`, the cytotoxicity is -1%.

For `O=C(Nc1ccc(S(=O)(=O)N2CCCc3ccccc32)cc1)C1CCCO1` (stereo not drawn), the cytotoxicity was 3%.

Take `C=CCn1c(NC(=O)c2ccccc2Cl)c(C#N)c2nc3ccccc3nc21`: the cytotoxicity is 17.3%.

With `Cc1nc(-c2cn[nH]c2)c2cc(C)oc2n1`, the cytotoxicity is 1.2%.

For `c1ccc(CCn2nnnc2C(c2cccs2)N2CCOCC2)cc1` (stereo not drawn), the cytotoxicity is 3.6%.

In the case of `Cn1c(N)c(C(=O)CSc2nc3ccccc3n2-c2ccccc2)c(=O)n(C)c1=O`, the cytotoxicity is 106% (active).

As for `O=S(=O)(NCC1CC1)c1cccc(S(=O)(=O)N2CCCC2)c1`, the cytotoxicity is -7.4%.

For `COc1ccc(Cc2nnc(SCC(=O)NCC3CCCO3)o2)cc1` (stereo not drawn), the cytotoxicity is 0.6%.

`C=C(C)CSc1nc2nc(C)cc(C)n2n1`: the cytotoxicity is 9.4%.

Regarding `COc1cc(S(=O)(=O)N2CCCC3(CCCCC3)C2)ccc1-n1cnnn1`, the cytotoxicity is 78.1% (active).

For `CCCS(=O)(=O)c1c(S(=O)(=O)CCC)c2ccccn2c1C(=O)OC`, the cytotoxicity was -3.7%.

With `CC1CCN(C(=O)CSc2nnc(-c3cc4ccccc4cc3O)n2Cc2ccco2)CC1`, the cytotoxicity is 22.2%.

Regarding `O=C(CC1Oc2ccccc2NC1=O)NCCCN1CCN(C2CCCCC2)CC1` (stereo not drawn), the cytotoxicity is 2.6%.

For the compound `Cc1csc2ncc(C(=O)Nc3ccc4c(c3)OCCO4)c(=O)n12`, the cytotoxicity was -20.4%.

As to `CCN(CC)C(=O)CSC(=Nc1ccccc1F)NC#N`, the cytotoxicity was 3.7%.

For the compound `Cc1cc(C)n(-c2nnc(C)n2/N=C/c2cc(Br)ccc2OCc2ccccc2)n1`, the cytotoxicity was 57.6% (active).

Consider `CC(C)c1ccc(OC(=O)NCCO)cc1`, for which the cytotoxicity was -0.9%.

Take `Cc1ccccc1OCC(=O)Nc1ccc(N2CCN(S(C)(=O)=O)CC2)cc1`: the cytotoxicity is -2%.

On to `COc1ccc(OC)c(NS(=O)(=O)c2ccc(N3CCCC3=O)cc2)c1`, for which the cytotoxicity is 75.9% (active).

`CCOC(=O)N1CCN(c2c(-c3ccc(C(C)C)cc3)c(=O)c2=O)CC1`: the cytotoxicity is 1.3%.

Take `CN(CCc1ccccn1)Cc1ccc(Cl)cc1Cl`: the cytotoxicity was 3.3%.

On to `Cc1cccc(S(=O)(=O)C(C#N)c2nc3ccccc3nc2N2CCCC2)c1` (stereo not drawn), for which the cytotoxicity is -7.1%.

As for `O=C(CSc1nnc(-c2cccs2)o1)N1CCOCC1`, the cytotoxicity is -10.3%.

On to `CCCCN(CCCC)S(=O)(=O)c1ccc(C(=O)Nc2nnc(CSC)o2)cc1`, for which the cytotoxicity is 73.1% (active).

Regarding `CCOc1ccc(-c2nnn(CC(=O)Nc3ccccc3OC)n2)cc1OCC`, the cytotoxicity is -3.5%.

Regarding `CCOc1ccccc1NC(=O)CCn1c(=O)oc2ccccc21`, the cytotoxicity was 0.7%.

In the case of `O=C(c1cccn2c(=O)c3ccc(Cl)cc3nc12)N1CCN(Cc2ccc3c(c2)OCO3)CC1`, the cytotoxicity was -0.1%.

`Oc1c(-c2cc(-c3ccco3)[nH]n2)ccc2ccccc12`: the cytotoxicity is 1.8%.

Take `O=C(Cc1c(O)c2ccccc2[nH]c1=O)NCc1cccc(F)c1`: the cytotoxicity was 2.7%.

Turning to `CCc1ccc2c(COC(=O)c3n[nH]c4ccccc34)cc(=O)oc2c1`, the cytotoxicity was 8%.

Turning to `COC(=O)c1ccccc1NC(=O)CSc1nnc(CNS(=O)(=O)c2ccc(C)cc2)n1C`, the cytotoxicity was -12.6%.

`CCCOc1ccc(C(=O)NCCC(=O)NCCCC(=O)OCC)cc1`: the cytotoxicity is 1.7%.

Turning to `C=CCn1cnc2c(c1=O)c1nc3ccccc3nc1n2/N=C/c1cccc(OC)c1`, the cytotoxicity is 48.5%.

`O=c1c2ccccc2nc(SCc2nnc(-c3ccccc3Br)o2)n1Cc1ccco1`: the cytotoxicity was 14.1%.

For `COc1ccc(-c2c(C#N)c(SCc3c(C)noc3C)nc3c2C(=O)CC(C)(C)C3)cc1`, the cytotoxicity is -11%.

As for `COc1ccc(-c2nnc(COc3ccc4ccccc4c3)o2)cc1OC`, the cytotoxicity is 4.4%.

Regarding `CC(NS(=O)(=O)c1ccc(OCC(=O)N2CCOCC2)c(Cl)c1)c1ccccc1` (stereo not drawn), the cytotoxicity is 3.2%.

For the compound `Cc1ccc(C(=O)c2coc3ccc(O)c(CN4CCN(C)CC4)c23)cc1`, the cytotoxicity was -5.9%.

Turning to `COc1ccc(NC(=O)c2ccc(CN3CCN(c4ccccc4)CC3)cc2)cc1OC`, the cytotoxicity is -17.4%.

Turning to `c1ccc2c(c1)[nH]c1c(N3CCCC3)ncnc12`, the cytotoxicity was 0%.

For the compound `CC1=C(C(=O)NCc2ccccc2)C(c2ccc(C)o2)n2ncnc2N1` (stereo not drawn), the cytotoxicity is -15%.

Regarding `Cc1nnc2n(Cc3ccccc3)c(=O)c3c4c(sc3n12)CN(Cc1ccccc1)CC4`, the cytotoxicity was 11.3%.

Take `CCOC(=O)C1=C(CSc2nc3c(cc2C#N)CN(C)CC3)OC(N)=C(C#N)C1c1ccccc1` (stereo not drawn): the cytotoxicity was 3.4%.

`Fc1ccc(C2=Nn3c(nnc3-c3n[nH]c4c3CCC4)SC2)cc1`: the cytotoxicity is 0.5%.

For `COc1cc(-c2nc3cnccn3c2Nc2ccccc2)ccc1O`, the cytotoxicity is 22.1%.

In the case of `COC(=O)CCCCCNc1ccc(C(=O)OC)cc1N`, the cytotoxicity was -12.1%.

Take `CN(C)c1ccc(-c2nn3c(-c4ccncc4)nnc3s2)cc1`: the cytotoxicity is -9.1%.

In the case of `CCS(=O)(=O)CCSc1nc2ccccc2o1`, the cytotoxicity is -9.3%.

Turning to `CCCCCCOC(=O)C(C#N)c1nc2ccccc2nc1N1CCCCC1` (stereo not drawn), the cytotoxicity was -47.4%.

In the case of `CCc1nc2ccccc2c(NC(=O)CN2CCC(C)CC2)c1C`, the cytotoxicity is 8.8%.
